Pf growth 96h: P. falciparum growth inhibition at 96 hours; P. falciparum luciferase reporter growth, 96 h; Potency, µM (series often up to 28.7 µM), for the others: top-dose activity change, negative = inhibition, hits mostly inhibitors; 320,000 tested, 6.9% active
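Readout is luminescence from an integrated firefly luciferase in P. falciparum. Red cells, 2% hematocrit and 0.05% parasitemia final, were cultured with compound through two parasite generations (96 hours) at 37 C, 5% CO2.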
VACV mCherry inh: inhibitors of vaccinia virus infection (mCherry reporter signal) | Vaccinia virus mCherry reporter infection, fluorescence | Potency, µM (highest dose often 36.5 µM), inactives show at the highest dose activity change, negative = inhibition, hits mostly inhibitors | 310,000 tested, 0.63% active | AID 720579; calls by dose curve; tested in A549 cells; note: nearly all actives have a fitted effect of over 35% in size
VACV Venus inh: inhibitors of vaccinia virus (Venus reporter) | Vaccinia virus Venus reporter expression, fluorescence | AID 720580 | Potency, µM (doses to about 36.5 µM), for inactives: at the top dose activity change, negative = inhibition, actives largely listed as inhibitors | 330,000 tested, 0.46% active; calls by dose curve; tested in A549 cells; note: nearly all actives have a fitted effect of over 30% in size
Pf growth 48h: P. falciparum growth inhibition at 48 hours (one generation); 310,000 tested, 5.9% active; Potency, µM (series often up to 28.7 µM), inactives show top-dose activity change, negative = inhibition, hits mostly inhibitors; P. falciparum luciferase growth in erythrocytes, 48 h
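Compounds are pin-transferred into medium, infected erythrocytes (2% hematocrit, 0.1% parasitemia final) are added, and plates sit one parasite generation at 37 C in 5% CO2. Detection reagent is then added and luminescence measured.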
AMA1-RON2 inh: disrupts binding of P. falciparum AMA1 to RON2. AlphaScreen AMA1-biotinylated RON2 peptide binding. 360,000 tested, 0.2% active. Potency, µM (series often up to 58.2 µM), for inactives: at the top dose activity change, negative = inhibition, usual class: inhibitors;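 note: 0% = vehicle wells and -100% = peptide control; nearly all actives have a fitted effect of over 45% in size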
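AMA1 (3D7) with his tag at 25 nM final met compounds first, then biotinylated RON2 peptide at 25 nM; detection used donor plus acceptor beads, 10 µg/mL apiece, read by AlphaScreen after 30 min at room temperature.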
An asterisk follows results filed as active; [ ] = another dose, or the depositor's remark. The list is not random: actives were taken first. Their share in the collection is about 8.7%. Unless noted, calls come from the whole dose curve; as a rule, active = well fitted curve in the direction sought with a large enough effect; inconclusive = small, poorly fitted or top-dose-only effect, or another doubt; inactive = no such curve, though single readings can be large; an effect the other way counts as inactive or inconclusive. Unless noted, % is set by controls: 0 for no effect and ±100 for the full control effect; potency is the fitted concentration of half-maximal effect.

How did CCCCC/C=C\C\C=C/C=C/C=C/[C@@H](SC[C@H](N)C(=O)NCC(=O)O)[C@@H](O)CCCC(=O)O do in these assays?
VACV mCherry inh: -9.1%[0.293 µM]; VACV Venus inh: -7.8%[0.293 µM]

Results for COCCOC(=O)C1=C(C)OC(N)=C(C#N)C1c1ccc2c(c1)OCO2 (stereo not drawn) ?
VACV Venus inh: 0.5%; Pf growth 48h: -12.5%; AMA1-RON2 inh: -6.8%

How did COc1cc(C(=O)NC2Cc3ccccc3C2)ccc1OC1CCN(C(C)=O)CC1 do in these assays?
Pf growth 96h: inconclusive; VACV mCherry inh: inactive; VACV Venus inh: -3.2%; Pf growth 48h: inconclusive; AMA1-RON2 inh: 7.0%

What do the screens show for `COc1ccc(NC(=O)C2CCC(CNS(=O)(=O)c3cccs3)CC2)cc1` (stereo not drawn)?
Pf growth 96h: 13.1µM*; VACV mCherry inh: -6.9%; VACV Venus inh: -16.7%; Pf growth 48h: 4.3%; AMA1-RON2 inh: 0.1%

How did CN1CCN(S(=O)(=O)c2ccc(Sc3nnc(-c4cccs4)n3-c3ccccc3)nc2)CC1 do in these assays?
Pf growth 96h: inconclusive; VACV mCherry inh: 10µM*; VACV Venus inh: inconclusive; Pf growth 48h: 7.38µM*; AMA1-RON2 inh: -14.1%

What do the screens show for `CCn1c(=O)c2cc(C(=O)N(CC(C)C)CC(C)C)sc2c2ccccc21`?
VACV mCherry inh: -15.0%; VACV Venus inh: -10.3%

Results for CC(=O)c1ccc(NC(=S)NC(NC(=O)c2ccco2)C(Cl)(Cl)Cl)cc1 (stereo not drawn) ?
Pf growth 96h: -31.6%; VACV Venus inh: -21.6%; AMA1-RON2 inh: -2.8%

Results for COc1cccc(/C=N/NC(=O)c2ccc(=O)n(C)c2)c1O ?
Pf growth 96h: 7.0%; VACV mCherry inh: -4.8%; VACV Venus inh: 2.5%; Pf growth 48h: inconclusive; AMA1-RON2 inh: 76.1%

How did Cc1cc(C)cc(NC(=S)N=Nc2c(O)n(C)c3ccc(S(=O)(=O)N4CCOCC4)cc23)c1 do in these assays?
Pf growth 96h: inconclusive; VACV mCherry inh: -1.1%; VACV Venus inh: -20.7%; Pf growth 48h: 2.08µM*; AMA1-RON2 inh: 24.3%

What do the screens show for `COc1ccc2c(c1)c1c(c(=O)n(Cc3ccccc3)c(=O)n1Cc1ccccc1)n2C`?
VACV mCherry inh: -8.0%; VACV Venus inh: -1.4%

How did CN(C(=O)c1ccc(NC(=O)Cc2ccc(NC(=O)C3CCCN(C(=O)C4CCCC4)C3)cc2)cc1)C1CC1 (stereo not drawn) do in these assays?
Pf growth 96h: 11.7µM*; VACV mCherry inh: -28.2%; VACV Venus inh: -5.1%; Pf growth 48h: inconclusive; AMA1-RON2 inh: -1.8%

What do the screens show for `CC(C)(C)n1nc2c(c1NC(=O)COc1ccc(Cl)cc1)CS(=O)(=O)C2`?
Pf growth 96h: -98.0%; VACV mCherry inh: inactive; VACV Venus inh: -12.0%; Pf growth 48h: 0.0%; AMA1-RON2 inh: 6.3%

Results for CCOC(=O)[C@H]1[C@H]2COc3ccc(Br)cc3[C@@H]2N2C(=O)c3ccc(F)cc3NC(=O)[C@@]12C ?
Pf growth 96h: inconclusive; VACV mCherry inh: inactive; VACV Venus inh: -22.0%; Pf growth 48h: inconclusive; AMA1-RON2 inh: 0.0%

Results for CCOC(=O)CCc1nc2ccccc2[nH]c1=O ?
Pf growth 96h: -18.4%; VACV mCherry inh: 0.1%; VACV Venus inh: 0.8%; Pf growth 48h: 3.9%; AMA1-RON2 inh: -0.4%

What do the screens show for `Cc1ccc(-c2csc3ncnc(Cl)c23)cc1`?
Pf growth 96h: 2.62µM*; VACV mCherry inh: -6.1%; VACV Venus inh: -0.7%; Pf growth 48h: 1.47µM*; AMA1-RON2 inh: -11.4%

Results for O=C(Nc1cccc([N+](=O)[O-])c1)c1ccc2nsnc2c1 ?
Pf growth 96h: 13.1µM*; VACV mCherry inh: -5.7%; VACV Venus inh: -19.4%; Pf growth 48h: 4.5%; AMA1-RON2 inh: -6.8%

Results for CCN(CC)c1ccc(C(=O)NNC(=O)CCNC(=O)c2ccccc2)cc1 ?
Pf growth 96h: inconclusive; VACV mCherry inh: inactive; VACV Venus inh: -16.7%; Pf growth 48h: 3.5%; AMA1-RON2 inh: -11.4%

What do the screens show for `Cc1cccc(NC(=O)CSc2nc3ccccc3nc2N2CC(C)OC(C)C2)c1` (stereo not drawn)?
Pf growth 96h: 9.28µM*; VACV mCherry inh: -7.5%; VACV Venus inh: -12.0%; Pf growth 48h: inconclusive; AMA1-RON2 inh: 18.4%

How did CCOC(=O)Cn1nnnc1CN(Cc1cccs1)Cc1cc2cc(C)ccc2[nH]c1=O do in these assays?
Pf growth 48h: -15.1%; AMA1-RON2 inh: -3.0%

What do the screens show for `C=CC1=C(C)/C(=C/c2[nH]c(Cc3[nH]c(/C=C4\NC(=O)C(C)=C4C=C)c(C)c3CCC(=O)O)c(CCC(=O)O)c2C)NC1=O`?
VACV mCherry inh: inactive; VACV Venus inh: 6.1%

How did C/C=C(\C)C(=O)Nc1cccc(C2=NOC3(C2)C[C@H](C(N)=O)N(C(=O)C(c2ccccc2)c2ccccc2)C3)c1 (stereo partly drawn) do in these assays?
Pf growth 96h: 11.7µM*; VACV mCherry inh: -8.4%; VACV Venus inh: inconclusive; Pf growth 48h: 9.28µM*; AMA1-RON2 inh: -1.3%

How did CC(=O)c1c(C)[nH]c(C(=O)CSc2nnc(C3CCCCC3)n2N)c1C do in these assays?
Pf growth 48h: 2.08µM*; AMA1-RON2 inh: 4.3%

What do the screens show for `COc1ccc(-c2cn(-c3ccc(OC)cc3)c3[n+]2-c2ccccc2CC3)cc1`?
Pf growth 96h: 0.415µM*; VACV mCherry inh: -22.2%; VACV Venus inh: -20.4%; Pf growth 48h: 1.17µM*; AMA1-RON2 inh: -10.1%

What do the screens show for `Cc1[nH]c2ccccc2c1/C=C/c1nc2ccccc2c(=O)n1CCO`?
Pf growth 96h: 10.7%[1.15 µM]; VACV mCherry inh: inconclusive; VACV Venus inh: inconclusive; Pf growth 48h: 9.28µM*; AMA1-RON2 inh: -10.8%

What do the screens show for `COc1ccc(N2C(=O)NC(NS(=O)(=O)c3ccc(NC(C)=O)cc3)(C(F)(F)F)C2=O)cc1` (stereo not drawn)?
Pf growth 96h: 9.28µM*; VACV mCherry inh: -10.4%; VACV Venus inh: -10.7%; Pf growth 48h: 0.0%; AMA1-RON2 inh: -10.5%

What do the screens show for `CCCc1cc(=O)oc2c3c(cc(OCC(=O)NCCN4CCOCC4)c12)OC(C)(C)CC3`?
Pf growth 96h: 9.28µM*; VACV mCherry inh: -11.0%; VACV Venus inh: -11.3%; Pf growth 48h: inconclusive; AMA1-RON2 inh: -1.7%

Results for C/C(=N\NC(=O)c1nnn(-c2nonc2N)c1CN(C)c1ccccc1)c1ccccn1 ?
Pf growth 96h: 5.22µM*; Pf growth 48h: 13.1µM*; AMA1-RON2 inh: -82.6%

Results for CCN(CC)c1ccc(NC(=O)c2ccccn2)cc1S(=O)(=O)Nc1ccccc1OC ?
Pf growth 96h: 10.4µM*; VACV mCherry inh: -8.2%; VACV Venus inh: -10.7%; Pf growth 48h: 5.86µM*; AMA1-RON2 inh: 5.1%

How did O=C(Cc1ccccc1F)Nc1ccc(S(=O)(=O)N2CCCCC2)cc1 do in these assays?
Pf growth 96h: inconclusive; VACV mCherry inh: -21.4%; VACV Venus inh: -12.2%; Pf growth 48h: -13.3%; AMA1-RON2 inh: 7.6%

Results for COCCN(C(=O)CCl)C(C(=O)NC1CCCCC1)c1ccccc1C (stereo not drawn) ?
Pf growth 96h: 8.28µM*; VACV mCherry inh: inconclusive; VACV Venus inh: inconclusive; Pf growth 48h: 10.4µM*; AMA1-RON2 inh: 7.7%

What do the screens show for `O=C(Nc1ccc(F)cc1)c1cccnc1`?
Pf growth 96h: 124.5%; Pf growth 48h: 31.8%; AMA1-RON2 inh: -3.1%

Results for COc1ccc(-n2c(CNC(=O)c3cccc4ccccc34)nnc2SC)cc1 ?
VACV mCherry inh: -2.5%; VACV Venus inh: -14.8%

Results for c1cncc(-c2nc(NCCCN3CCOCC3)c3c4c(sc3n2)CCC4)c1 ?
Pf growth 96h: inconclusive; VACV mCherry inh: -16.8%; VACV Venus inh: inconclusive; Pf growth 48h: 11.7µM*; AMA1-RON2 inh: -7.3%
